PubChem BioAssay (NCI)
Compounds without any hit were thinned out: in the full panel of roughly 83,000, 20% have a hit.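 Percent growth is the endpoint: 0 to 100 indicates growth inhibition (40 means 60% inhibition), 0 means no net growth, and negative values indicate cell death.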 Values without a mark were called inactive. Activity calls are given as the source filed them. How the source made its calls: active means growth percent below 10; inactive means the rest.

What was measured:
Assay in all cases: NCI-60 one-dose screen, 48 h (100 = growth as untreated, 0 = no growth, -100 = all killed)
Settings in all cases: 10 µM unless noted
HCT-15 colon = test system: HCT-15 colon
HT29 colon = test system: HT29 colon
SNB-75 CNS = test system: SNB-75 CNS
SNB-19 CNS = test system: SNB-19 CNS
U251 CNS = test system: U251 CNS
PC-3 prostate = test system: PC-3 prostate
SK-MEL-5 melanoma = test system: SK-MEL-5 melanoma
UACC-62 melanoma = test system: UACC-62 melanoma
LOX IMVI melanoma = test system: LOX IMVI melanoma
SK-MEL-28 melanoma = test system: SK-MEL-28 melanoma
SK-MEL-2 melanoma = test system: SK-MEL-2 melanoma
EKVX NSCLC = test system: EKVX NSCLC
SN12C renal = test system: SN12C renal
UO-31 renal = test system: UO-31 renal
TK-10 renal = test system: TK-10 renal
ACHN renal = test system: ACHN renal
CAKI-1 renal = test system: CAKI-1 renal
CCRF-CEM leukemia = test system: CCRF-CEM leukemia
MOLT-4 leukemia = test system: MOLT-4 leukemia

Structure (SMILES)	growth (HCT-15 colon)	growth (HT29 colon)	growth (SNB-75 CNS)	growth (SNB-19 CNS)	growth (U251 CNS)	growth (PC-3 prostate)	growth (SK-MEL-5 melanoma)	growth (UACC-62 melanoma)	growth (LOX IMVI melanoma)	growth (SK-MEL-28 melanoma)	growth (SK-MEL-2 melanoma)	growth (EKVX NSCLC)	growth (SN12C renal)	growth (UO-31 renal)	growth (TK-10 renal)	growth (ACHN renal)	growth (CAKI-1 renal)	growth (CCRF-CEM leukemia)	growth (MOLT-4 leukemia)
N=C(N)c1ccc(-c2ccc(-c3ccc(Cl)cc3Cl)o2)nc1	2.86% (active)	-23.8% (active)	-20% (active)	48.6%	-37.3% (active)	56.2%	87%	101%	-82.6% (active)	80.9%	103%	95.4%	-42.8% (active)	-16.1% (active)	61%	12.3%	53.8%	-12.9% (active)	1.62% (active)
C=CC(=O)N[C@@H](Cc1ccc(-c2cc(Cl)cc(Cl)c2)cc1)[C@@H](O)[C@H](O)C(=O)O	104%	87.9%	104%	98.1%	92.1%	89.4%	99.3%	89.3%	98.4%	107%	97%	93%	95.7%	84%	99.3%	100%	91.6%	105%	93.3%
CCOc1ccc(-c2nc3ccc(-c4nc5ccc(N6CCN(C)CC6)cc5[nH]4)cc3[nH]2)cc1OCC	63.7%	19.4%	6.64% (active)	8.93% (active)	4.64% (active)	17.2%	8.43% (active)	-14.3% (active)	-74.5% (active)	-27.2% (active)	-17.5% (active)	50.2%	20.8%	98.6%	91%	81.9%	40.8%	11.3%	9.04% (active)
O=C1CCC(N2C(=O)c3cccc(NCCCC4CCN(CCNC(=O)c5cc6c(o5)C(=O)c5ccccc5C6=O)CC4)c3C2=O)C(=O)N1 (centres undefined)	-80.8% (active)	1.94% (active)	-99.2% (active)	-96% (active)	-83.6% (active)	2.13% (active)	-99.4% (active)	-96.2% (active)	-90.1% (active)	-6.88% (active)	-46.4% (active)	-61.8% (active)	-95.4% (active)	-72.9% (active)	-70.6% (active)	-92.4% (active)	-26.4% (active)	21%	21.8%
COc1ccccc1C(=O)NC(=S)Nc1ccc(-c2nc3ccccc3[nH]2)cc1	59.5%	14.8%	-62.7% (active)	84%	29.3%	86%	25.8%	109%	20%	69.5%	109%	91.1%	46%	28.5%	59.6%	71.4%	105%	80.8%	91.9%
C/C(=N\NC(N)=S)c1nc2ccc(Cl)cc2[nH]1	35.7%	32.8%	43.6%	57.6%	49.9%	52.3%	45.3%	36.7%	43.7%	68.7%	32.1%	63.3%	48.5%	41.9%	33.9%	19.6%	26.9%	32.8%	30.4%
CCCCCCCCn1cc(C2=C(c3coc4ccc(OC)cc34)C(=O)NC2=O)c2ccccc21	97.4%	99.3%	84.8%	108%	97.2%	107%	99.2%	96.2%	61.2%	101%	107%	102%	102%	85.7%	97.6%	103%	99.7%	99%	125%
COc1cc(-c2ccc(-c3ccc(C(=N)N)nc3)s2)cc(OC)c1OC	21.4%	14.2%	68.5%	65.2%	28.9%	54.7%	37.6%	59.5%	-14.3% (active)	59.3%	89.3%	89.9%	66.6%	70.5%	102%	47.1%	95.9%	10.9%	23.8%
N=C(N)c1ccc(-c2ccc(-c3ccc(Cl)c(Cl)c3)o2)cc1	-55.7% (active)	-20.3% (active)	78.6%	25.4%	-36.9% (active)	47.4%	83.5%	93.5%	-96% (active)	59.7%	102%	69.8%	-81% (active)	-69.1% (active)	76%	-70.7% (active)	53%	-24.9% (active)	-31% (active)
COc1cc(C2CC(=O)Nc3n[nH]c(-c4ccccc4)c32)cc(OC)c1OC (centres undefined)	68.4%	47.1%	47.7%	75.4%	62.9%	59.3%	68%	38%	70.3%	66.5%	59.8%	78.2%	84.2%	87.1%	97.7%	104%	92%	70.2%	54%
O=C(NCOC(O)C(Cl)(Cl)Cl)NCOC(O)C(Cl)(Cl)Cl (centres undefined)	95.8%	94.4%	85.6%	98.4%	102%	95.6%	102%	98.8%	97.7%	92.8%	89.7%	107%	97.8%	78.4%	100%	92.8%	95.9%	105%	98.9%
O=C(/C=C/C12c3ccccc3C(c3ccccc31)C1C(=O)N(c3ccccc3)C(=O)C12)c1ccccc1 (centres undefined)	-25.8% (active)	15.1%	34.2%	31.2%	7.97% (active)	21.2%	-67.1% (active)	1.31% (active)	-81.4% (active)	2.04% (active)	24.5%	8.88% (active)	15%	-77.5% (active)	20.8%	-15% (active)	45.8%	9.95% (active)	11%
CCn1c(Sc2nnc(Nc3ccccc3)s2)nc2c1c(=O)n(C)c(=O)n2C	97.6%	137%	101%	95%	103%	100%	99.2%	90.2%	95.9%	93%	130%	86.5%	96.4%	73%	146%	91%	93.9%	117%	110%
N=C(N)c1ccc(-c2ccc(-c3ccc(Cl)cn3)s2)cc1	-46% (active)	0.247% (active)	62%	65.7%	-24.7% (active)	56.3%	70.5%	89.7%	-82.1% (active)	76.4%	99.8%	65.8%	10.2%	57.6%	91.9%	12%	63.2%	3.3% (active)	4.73% (active)
N=C(N)c1ccc(-c2ccc(/C=C/c3ccccc3)s2)cc1	-54% (active)	-2.42% (active)	24.3%	24.3%	-46.6% (active)	52.7%	81.3%	86.2%	-82.1% (active)	80.8%	102%	71.2%	-31.8% (active)	63.1%	98.5%	-5.84% (active)	32.5%	1.58% (active)	-21% (active)
CN1CCN(c2ccc3nc(/N=C/c4ccc5sc(-c6ccc([N+](=O)[O-])cc6)nc5c4)sc3c2)CC1	102%	103%	106%	104%	93.9%	104%	90.6%	104%	117%	107%	111%	97.7%	104%	92.2%	101%	108%	108%	101%	108%
